PubChem BioAssay AID778 (Sanford-Burnham Center for Chemical Genomics, 2007)
Hit rate of the full screen: of about 96,000 compounds, about 20,000 (21%) were called active.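 The calls were made as follows: active = CYP2C19 inhibition above a set limit at 5 µM in the primary screen (cut at about 50% in these data); inactive = the rest.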 The list is a sample of the results.

Biological target: Cytochrome P450 2C19 (Homo sapiens) (UniProt P33261)
Experiment: blockers of cytochrome P450 2C19 activity – biochemical, luminescence, ADME assay, primary screen (AID 778);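 also: plate controls were negative control wells for no effect and 2.5 mM tranylcypromine positive control for full effect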
Conditions: CYP2C19 Supersomes, luciferin-H EGE luminescence, 30 min; at 5 µM; active compounds read high

Sequence of Cytochrome P450 2C19 (Homo sapiens) (P33261 whole entry, looked up): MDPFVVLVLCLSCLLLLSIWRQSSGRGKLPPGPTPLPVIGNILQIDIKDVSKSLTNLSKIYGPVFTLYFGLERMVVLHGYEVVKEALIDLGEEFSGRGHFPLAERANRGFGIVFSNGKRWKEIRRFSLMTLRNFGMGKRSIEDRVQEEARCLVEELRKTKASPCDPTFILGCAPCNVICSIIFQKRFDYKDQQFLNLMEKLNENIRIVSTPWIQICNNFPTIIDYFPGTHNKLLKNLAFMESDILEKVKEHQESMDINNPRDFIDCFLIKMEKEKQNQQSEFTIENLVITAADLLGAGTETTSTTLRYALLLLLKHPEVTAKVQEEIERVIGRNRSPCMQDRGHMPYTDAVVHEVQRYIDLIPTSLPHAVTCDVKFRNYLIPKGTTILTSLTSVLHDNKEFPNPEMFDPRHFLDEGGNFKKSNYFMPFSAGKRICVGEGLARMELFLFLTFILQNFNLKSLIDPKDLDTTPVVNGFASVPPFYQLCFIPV

inhibition, active:
COc1ccccc1N1CC(O)=C(c2nc3ccccc3s2)C1=N 50.8%
COc1ccccc1-c1cc(C(=O)NCCCn2ccnc2)no1 78.5%
O=C(CSc1nc2ncccc2[nH]1)Nc1ccc2c(c1)OCCO2 82.3%
CCOC(=O)C1(S(=O)(=O)c2ccccc2)CCN(Cc2ccccc2)CC1 51.8%
Cc1ccc(CC2CC(=O)N(c3ccc4c(c3)OCCO4)C2=O)cc1 (stereo not drawn) 62.6%
CCOC(=O)CN(Cc1ccc(OC)c(OC)c1)S(=O)(=O)c1ccc(OC)cc1 81.1%
CCn1c(=N)c(S(=O)(=O)c2ccc(F)cc2)cc2c(=O)n3ccccc3nc21 69.6%

inhibition, inactive:
CSCCC(NS(=O)(=O)c1ccc2c(c1)oc(=O)n2C)C(=O)NC1CCCc2ccccc21 (stereo not drawn) 7.6%
CCOC(=O)N1CCN(C(=O)CNC(=O)Cc2ccc(Cl)cc2)CC1 5.9%
CCOC(=O)CNC(=O)CN1C(=O)CCSc2ccccc21 44.3%
CCn1c(SCC(=O)Nc2nc(C)cs2)nnc1C(C)NC(=O)c1ccccc1 (stereo not drawn) 8.1%
CCCn1c(SCC(N)=O)nnc1C(C)C -9.9%
CC(=O)c1c(N)n(C)c(=O)n(C)c1=O 0.9%
CCOc1[nH]n(-c2ccc(Cl)cc2)c(=O)c1C=Nc1ccc(O)cc1 13.5%
CC(=O)N1CCCc2cc(S(=O)(=O)CCC(=O)N3CCN(c4ccccc4)CC3)ccc21 29.1%
CCOC(=O)c1cnn(Cc2ccccc2Cl)c1N 30.5%
O=C(Nc1cc(=O)[nH]c2ncnn12)c1ccccc1Cl 2.2%
CCCNC(=O)c1ccc(Cl)c(Cl)c1 -2.2%
CC(C)OCCCNC(=O)C1CC(=O)N(C2CCCCCCC2)C1 (stereo not drawn) -8.7%
O=C(NCCCNCc1ccccc1)c1ccc(/C=N/O)nc1 -13.4%
CCOC(=O)c1sc2nc(SC)nc(-c3ccccc3)c2c1N 6.9%
COCCCNC(=O)C1CC(=O)N(c2ccc(C)cc2)C1 (stereo not drawn) 5.7%
Cn1c(=NC(=O)c2ccco2)sc2cccc(F)c21 21.9%
CCOc1c(N2CCCCC2)c(=O)c1=O -3.9%
CCCSc1nc(NCc2ccco2)c2c3c(sc2n1)COC(C)(CC)C3 (stereo not drawn) 13.8%
O=C1CCCCC(=O)c2ccccc2N1 12.2%
O=C(CSc1ncnc2c1cnn2CCc1ccccc1)Nc1ccc(F)cc1 7.1%
Cc1csc2ncc(C(=O)N(Cc3ccccc3)c3ccccn3)c(=O)n12 0.8%
